Source: PubChem BioAssay AID504727 (Broad Institute, 2011)
The source made the active and inactive calls.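 The calls were made as follows: active = fitted half-maximal concentration AC50 at or below ten times the highest valid tested dose, with signal falling as DNA is displaced (actives reach about 34 µM in these data); inconclusive = flat fit at moderate signal loss, or poor fit quality; inactive = the rest, including signal rising instead of falling.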

Experiment: acridine orange-DNA binding displacement – biochemical, fluorescence polarization, cherry-picked samples, set 2, artefact control for KSHV LANA DNA-binding inhibitor project, dose response (AID 504727);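 as to activity change, negative = DNA displacement: 0% = median of neutral control wells and -100% = mitoxantrone positive control wells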
Settings: series mostly up to 35 µM; activity change, negative = DNA displacement: at the top concentration
With `CN(C)C1C(=O)C(C(N)=O)=C(O)C2(O)C(=O)C3=C(O)c4c(O)cccc4C(C)(O)C3C(O)C12` (centres undefined) the “activity change, negative = DNA displacement” value (“activity change” below) was 1.49% (inactive).
In the case of `COc1ccc(OC)c(N2C(=O)NC(=O)/C(=C\c3ccc([N+](=O)[O-])s3)C2=O)c1`, the “activity change” value is reported as 4.68% (inactive).
In the case of `N/C(=N\N=C/c1ccc(-c2ccc(O)c(C(=O)O)c2)o1)N[N+](=O)[O-]`, the “activity change” value is reported as 2.31% (inactive).
With `COCCNC(=O)Cn1cc(/C=C2\C(=O)NC(=O)N(c3cccc(C)c3C)C2=O)c2ccccc21` the AC50 was 20.4 µM (active).
In the case of `CCOC(=O)c1c(/N=C/c2c(O)n(-c3cccc(C)c3)c(=O)[nH]c2=O)sc2c1CCCC2`, the “activity change” value is reported as 4.56% (inactive).
For `O=[N+]([O-])c1ccc(N2CCCCCC2)c2nonc12`, the AC50 was 13.7 µM (active).
With `Cc1cc(OCC(=O)OC(C)(C)C)c2c3c(c(=O)oc2c1)CCC3` the “activity change” value was 2.45% (inactive).
In the case of `CC1=NCCc2c1[nH]c1cc(O)ccc21`, the AC50 is reported as 3.74 µM (active).
For `Nc1ccc2nonc2c1[N+](=O)[O-]`, the AC50 was 8.02 µM (active).
With `CC(C)CC(=O)Nc1ccc(S(=O)(=O)N2CC3CC(C2)c2cccc(=O)n2C3)cc1` (centres undefined) the “activity change” value was -1.57% (inactive).
For `CC(OC(=O)c1cn(C)c2ccccc12)C(=O)N1CCCC1` (centres undefined), the “activity change” value was 6.83% (inactive).
For `O=c1[nH]c(=O)n(C2CCCCC2)c(O)c1C=Nc1ccc(N2CCOCC2)cc1`, the “activity change” value was 2.56% (inactive).
For `CCN(CC)C(=O)c1ccc2c(c1)C1C=CCC1C(C(=O)O)N2` (centres undefined), the “activity change” value was 6.31% (inactive).
With `O=c1c2ccccc2nc(/C=C\c2ccccc2[N+](=O)[O-])n1-c1ccccc1O` the “activity change” value was 5.85% (inactive).
In the case of `CCn1c(O)c(N=Nc2cccc(S(=O)(=O)N3CCOCC3)c2)c(=O)n(CC)c1=S`, the “activity change” value is reported as -0.935% (inactive).
In the case of `Nc1ccc2ccc3cccc[n+]3c2c1`, the AC50 is reported as 1.87 µM (active).
With `COC(=O)C1=C(c2ccc(OC(F)(F)F)cc2)C[C@@H]2CC[C@H]1N2C(=O)NC1CCCCC1` the “activity change” value was 6.88% (inactive).
For `CCOC(=O)C1CCCN(c2ccc([N+](=O)[O-])c3nonc23)C1` (centres undefined), the AC50 was 3.67 µM (active).
In the case of `Cc1cc(=O)oc2cc(OCC(=O)N3CCN(Cc4ccc5c(c4)OCO5)CC3)ccc12`, the “activity change” value is reported as -0.682% (inactive).
In the case of `CC(Cc1ccccc1)NC(=O)NC(C)Cc1ccccc1` (centres undefined), the “activity change” value is reported as -2.07% (inactive).
In the case of `CN1CCN(c2ccc([N+](=O)[O-])c3no[n+]([O-])c23)CC1`, the AC50 is reported as 29.2 µM (active).
With `Cc1cc(/C=C2\C(=O)NC(=O)N(Cc3ccccc3)C2=O)c(C)n1-c1ccc(Cl)c(C(=O)O)c1` the “activity change” value was 4.37% (inactive).
For `CCCCc1ccc(C(=O)O)nc1`, the “activity change” value was 2.8% (inactive).
For `O=C(O)c1cccc2c1NC(C(=O)O)C1CC(Sc3ccccc3[N+](=O)[O-])C(Cl)C21` (centres undefined), the “activity change” value was 5.91% (inactive).
